# From PMC11102866, “Nucleosome-bound NR5A2 structure reveals pioneer factor mechanism by DNA minor groove anchor competition”
# B1: 32 (nucleosome)
# DNA 1: ATCCTGGAGAATCCCGGTGCCGAGGCCGCTCAATTCAAGGCCAACAGCTCTAGCACCGCTTAAACGCACGTACGCGCTGTCCCCCGCGTTTTAACCGCCAAGGGGATTACTCCCTAGTCTCCAGGCACGTGTCAGATATATACATCCTGTGAT
# DNA 2: ATCACAGGATGTATATATCTGACACGTGCCTGGAGACTAGGGAGTAATCCCCTTGGCGGTTAAAACGCGGGGGACAGCGCGTACGTGCGTTTAAGCGGTGCTAGAGCTGTTGGCCTTGAATTGAGCGGCCTCGGCACCGGGATTCTCCAGGAT
# modifications: reconstituted with mouse histones H2A, H2B, H3.3 and H4
# B2: 34 (nucleosome)
# DNA 1: ATCCTGGAGAATCCCGGTGCCGAGGCCGCTCAATTGTCAAGGCCAAGCTCTAGCACCGCTTAAACGCACGTACGCGCTGTCCCCCGCGTTTTAACCGCCAAGGGGATTACTCCCTAGTCTCCAGGCACGTGTCAGATATATACATCCTGTGAT
# DNA 2: ATCACAGGATGTATATATCTGACACGTGCCTGGAGACTAGGGAGTAATCCCCTTGGCGGTTAAAACGCGGGGGACAGCGCGTACGTGCGTTTAAGCGGTGCTAGAGCTTGGCCTTGACAATTGAGCGGCCTCGGCACCGGGATTCTCCAGGAT
# modifications: reconstituted with mouse histones H2A, H2B, H3.3 and H4
# B3: 38 (nucleosome)
# DNA 1: ATCCTGGAGAATCCCGGTGCCGAGGCCGCTCAATTGGTCGTCAAGGCCACTAGCACCGCTTAAACGCACGTACGCGCTGTCCCCCGCGTTTTAACCGCCAAGGGGATTACTCCCTAGTCTCCAGGCACGTGTCAGATATATACATCCTGTGAT
# DNA 2: ATCACAGGATGTATATATCTGACACGTGCCTGGAGACTAGGGAGTAATCCCCTTGGCGGTTAAAACGCGGGGGACAGCGCGTACGTGCGTTTAAGCGGTGCTAGTGGCCTTGACGACCAATTGAGCGGCCTCGGCACCGGGATTCTCCAGGAT
# modifications: reconstituted with mouse histones H2A, H2B, H3.3 and H4
# B4: 33 (nucleosome)
# DNA 1: ATCCTGGAGAATCCCGGTGCCGAGGCCGCTCAATTTCAAGGCCACAGCTCTAGCACCGCTTAAACGCACGTACGCGCTGTCCCCCGCGTTTTAACCGCCAAGGGGATTACTCCCTAGTCTCCAGGCACGTGTCAGATATATACATCCTGTGAT
# DNA 2: ATCACAGGATGTATATATCTGACACGTGCCTGGAGACTAGGGAGTAATCCCCTTGGCGGTTAAAACGCGGGGGACAGCGCGTACGTGCGTTTAAGCGGTGCTAGAGCTGTGGCCTTGAAATTGAGCGGCCTCGGCACCGGGATTCTCCAGGAT
# modifications: reconstituted with mouse histones H2A, H2B, H3.3 and H4
# B5: 4 (nucleosome)
# DNA 1: ATCCTGTCAAGGCCAGGTGCCGAGGCCGCTCAATTGGTCGTAGACAGCTCTAGCACCGCTTAAACGCACGTACGCGCTGTCCCCCGCGTTTTAACCGCCAAGGGGATTACTCCCTAGTCTCCAGGCACGTGTCAGATATATACATCCTGTGAT
# DNA 2: ATCACAGGATGTATATATCTGACACGTGCCTGGAGACTAGGGAGTAATCCCCTTGGCGGTTAAAACGCGGGGGACAGCGCGTACGTGCGTTTAAGCGGTGCTAGAGCTGTCTACGACCAATTGAGCGGCCTCGGCACCTGGCCTTGACAGGAT
# modifications: reconstituted with mouse histones H2A, H2B, H3.3 and H4
# B6: 35 (nucleosome)
# DNA 1: ATCCTGGAGAATCCCGGTGCCGAGGCCGCTCAATTGGTCAAGGCCAGCTCTAGCACCGCTTAAACGCACGTACGCGCTGTCCCCCGCGTTTTAACCGCCAAGGGGATTACTCCCTAGTCTCCAGGCACGTGTCAGATATATACATCCTGTGAT
# DNA 2: ATCACAGGATGTATATATCTGACACGTGCCTGGAGACTAGGGAGTAATCCCCTTGGCGGTTAAAACGCGGGGGACAGCGCGTACGTGCGTTTAAGCGGTGCTAGAGCTGGCCTTGACCAATTGAGCGGCCTCGGCACCGGGATTCTCCAGGAT
# modifications: reconstituted with mouse histones H2A, H2B, H3.3 and H4
# B7: 39 (nucleosome)
# DNA 1: ATCCTGGAGAATCCCGGTGCCGAGGCCGCTCAATTGGTCGTTCAAGGCCATAGCACCGCTTAAACGCACGTACGCGCTGTCCCCCGCGTTTTAACCGCCAAGGGGATTACTCCCTAGTCTCCAGGCACGTGTCAGATATATACATCCTGTGAT
# DNA 2: ATCACAGGATGTATATATCTGACACGTGCCTGGAGACTAGGGAGTAATCCCCTTGGCGGTTAAAACGCGGGGGACAGCGCGTACGTGCGTTTAAGCGGTGCTATGGCCTTGAACGACCAATTGAGCGGCCTCGGCACCGGGATTCTCCAGGAT
# modifications: reconstituted with mouse histones H2A, H2B, H3.3 and H4
# B8: 40 (nucleosome)
# DNA 1: ATCCTGGAGAATCCCGGTGCCGAGGCCGCTCAATTGGTCGTATCAAGGCCAAGCACCGCTTAAACGCACGTACGCGCTGTCCCCCGCGTTTTAACCGCCAAGGGGATTACTCCCTAGTCTCCAGGCACGTGTCAGATATATACATCCTGTGAT
# DNA 2: ATCACAGGATGTATATATCTGACACGTGCCTGGAGACTAGGGAGTAATCCCCTTGGCGGTTAAAACGCGGGGGACAGCGCGTACGTGCGTTTAAGCGGTGCTTGGCCTTGATACGACCAATTGAGCGGCCTCGGCACCGGGATTCTCCAGGAT
# modifications: reconstituted with mouse histones H2A, H2B, H3.3 and H4
# B9: 44 (nucleosome)
# DNA 1: ATCCTGGAGAATCCCGGTGCCGAGGCCGCTCAATTGGTCGTAGACATCAAGGCCACCGCTTAAACGCACGTACGCGCTGTCCCCCGCGTTTTAACCGCCAAGGGGATTACTCCCTAGTCTCCAGGCACGTGTCAGATATATACATCCTGTGAT
# DNA 2: ATCACAGGATGTATATATCTGACACGTGCCTGGAGACTAGGGAGTAATCCCCTTGGCGGTTAAAACGCGGGGGACAGCGCGTACGTGCGTTTAAGCGGTGGCCTTGATGTCTACGACCAATTGAGCGGCCTCGGCACCGGGATTCTCCAGGAT
# modifications: reconstituted with mouse histones H2A, H2B, H3.3 and H4
# B10: 45 (nucleosome)
# DNA 1: ATCCTGGAGAATCCCGGTGCCGAGGCCGCTCAATTGGTCGTAGACAGTCAAGGCCACGCTTAAACGCACGTACGCGCTGTCCCCCGCGTTTTAACCGCCAAGGGGATTACTCCCTAGTCTCCAGGCACGTGTCAGATATATACATCCTGTGAT
# DNA 2: ATCACAGGATGTATATATCTGACACGTGCCTGGAGACTAGGGAGTAATCCCCTTGGCGGTTAAAACGCGGGGGACAGCGCGTACGTGCGTTTAAGCGTGGCCTTGACTGTCTACGACCAATTGAGCGGCCTCGGCACCGGGATTCTCCAGGAT
# modifications: reconstituted with mouse histones H2A, H2B, H3.3 and H4
# B11: 36 (nucleosome)
# DNA 1: ATCCTGGAGAATCCCGGTGCCGAGGCCGCTCAATTGGTTCAAGGCCACTCTAGCACCGCTTAAACGCACGTACGCGCTGTCCCCCGCGTTTTAACCGCCAAGGGGATTACTCCCTAGTCTCCAGGCACGTGTCAGATATATACATCCTGTGAT
# DNA 2: ATCACAGGATGTATATATCTGACACGTGCCTGGAGACTAGGGAGTAATCCCCTTGGCGGTTAAAACGCGGGGGACAGCGCGTACGTGCGTTTAAGCGGTGCTAGAGTGGCCTTGAACCAATTGAGCGGCCTCGGCACCGGGATTCTCCAGGAT
# modifications: reconstituted with mouse histones H2A, H2B, H3.3 and H4
# B12: 37 (nucleosome)
# DNA 1: ATCCTGGAGAATCCCGGTGCCGAGGCCGCTCAATTGGTCTCAAGGCCATCTAGCACCGCTTAAACGCACGTACGCGCTGTCCCCCGCGTTTTAACCGCCAAGGGGATTACTCCCTAGTCTCCAGGCACGTGTCAGATATATACATCCTGTGAT
# DNA 2: ATCACAGGATGTATATATCTGACACGTGCCTGGAGACTAGGGAGTAATCCCCTTGGCGGTTAAAACGCGGGGGACAGCGCGTACGTGCGTTTAAGCGGTGCTAGATGGCCTTGAGACCAATTGAGCGGCCTCGGCACCGGGATTCTCCAGGAT
# modifications: reconstituted with mouse histones H2A, H2B, H3.3 and H4
# B13: 41 (nucleosome)
# DNA 1: ATCCTGGAGAATCCCGGTGCCGAGGCCGCTCAATTGGTCGTAGTCAAGGCCAGCACCGCTTAAACGCACGTACGCGCTGTCCCCCGCGTTTTAACCGCCAAGGGGATTACTCCCTAGTCTCCAGGCACGTGTCAGATATATACATCCTGTGAT
# DNA 2: ATCACAGGATGTATATATCTGACACGTGCCTGGAGACTAGGGAGTAATCCCCTTGGCGGTTAAAACGCGGGGGACAGCGCGTACGTGCGTTTAAGCGGTGCTGGCCTTGACTACGACCAATTGAGCGGCCTCGGCACCGGGATTCTCCAGGAT
# modifications: reconstituted with mouse histones H2A, H2B, H3.3 and H4
# B14: 42 (nucleosome)
# DNA 1: ATCCTGGAGAATCCCGGTGCCGAGGCCGCTCAATTGGTCGTAGATCAAGGCCACACCGCTTAAACGCACGTACGCGCTGTCCCCCGCGTTTTAACCGCCAAGGGGATTACTCCCTAGTCTCCAGGCACGTGTCAGATATATACATCCTGTGAT
# DNA 2: ATCACAGGATGTATATATCTGACACGTGCCTGGAGACTAGGGAGTAATCCCCTTGGCGGTTAAAACGCGGGGGACAGCGCGTACGTGCGTTTAAGCGGTGTGGCCTTGATCTACGACCAATTGAGCGGCCTCGGCACCGGGATTCTCCAGGAT
# modifications: reconstituted with mouse histones H2A, H2B, H3.3 and H4
# B15: 43 (nucleosome)
# DNA 1: ATCCTGGAGAATCCCGGTGCCGAGGCCGCTCAATTGGTCGTAGACTCAAGGCCAACCGCTTAAACGCACGTACGCGCTGTCCCCCGCGTTTTAACCGCCAAGGGGATTACTCCCTAGTCTCCAGGCACGTGTCAGATATATACATCCTGTGAT
# DNA 2: ATCACAGGATGTATATATCTGACACGTGCCTGGAGACTAGGGAGTAATCCCCTTGGCGGTTAAAACGCGGGGGACAGCGCGTACGTGCGTTTAAGCGGTTGGCCTTGAGTCTACGACCAATTGAGCGGCCTCGGCACCGGGATTCTCCAGGAT
# modifications: reconstituted with mouse histones H2A, H2B, H3.3 and H4
# Molecular target: NR5A2 wild type;histone octamer (Homo sapiens;, UniProt O00482;C0HKE1;Q6ZWY9;P84244;P62806 1-541;2-130;2-126;2-136;2-103, |)
# Test: SeEN-seq (EMSA of nucleosome library followed by sequencing); 0.8 uM human NR5A2; 20 mM Tris-HCl pH 7.5, 120 mM NaCl, 1 mM MgCl2, 10 uM ZnCl2, 1 mM DTT, 100 ug/ml BSA, room temperature, 30 min; 0.1 uM nucleosome library; high values mean tight binding
row,Binder,binding signal
1,B1,"1.82 log2 enrichment (bound/unbound, relative to Widom 601)"
2,B2,"1.32 log2 enrichment (bound/unbound, relative to Widom 601)"
3,B3,"0.852 log2 enrichment (bound/unbound, relative to Widom 601)"
4,B4,"2.48 log2 enrichment (bound/unbound, relative to Widom 601)"
5,B5,"4.82 log2 enrichment (bound/unbound, relative to Widom 601)"
6,B6,"0.694 log2 enrichment (bound/unbound, relative to Widom 601)"
7,B7,"0.783 log2 enrichment (bound/unbound, relative to Widom 601)"
8,B8,"0.693 log2 enrichment (bound/unbound, relative to Widom 601)"
9,B9,"2.41 log2 enrichment (bound/unbound, relative to Widom 601)"
10,B10,"0.761 log2 enrichment (bound/unbound, relative to Widom 601)"
11,B11,"0.81 log2 enrichment (bound/unbound, relative to Widom 601)"
12,B12,"0.722 log2 enrichment (bound/unbound, relative to Widom 601)"
13,B13,"2.28 log2 enrichment (bound/unbound, relative to Widom 601)"
14,B14,"2.74 log2 enrichment (bound/unbound, relative to Widom 601)"
15,B15,"2.58 log2 enrichment (bound/unbound, relative to Widom 601)"

# Molecular target: mouse Nr5a2 wild type;histone octamer (Mus musculus;, UniProt P45448;C0HKE1;Q6ZWY9;P84244;P62806 1-560;2-130;2-126;2-136;2-103, |)
# Test: SeEN-seq (EMSA of nucleosome library followed by sequencing); 1.2 uM mouse Nr5a2; 20 mM Tris-HCl pH 7.5, 120 mM NaCl, 1 mM MgCl2, 10 uM ZnCl2, 1 mM DTT, 100 ug/ml BSA, room temperature, 30 min; 0.1 uM nucleosome library; high values mean tight binding
row,Binder,binding signal
1,B1,"1.7 log2 enrichment (bound/unbound, relative to Widom 601)"
2,B2,"1.03 log2 enrichment (bound/unbound, relative to Widom 601)"
3,B3,"0.628 log2 enrichment (bound/unbound, relative to Widom 601)"
4,B4,"2.25 log2 enrichment (bound/unbound, relative to Widom 601)"
5,B5,"3.77 log2 enrichment (bound/unbound, relative to Widom 601)"
6,B6,"0.841 log2 enrichment (bound/unbound, relative to Widom 601)"
7,B7,"0.704 log2 enrichment (bound/unbound, relative to Widom 601)"
8,B8,"0.706 log2 enrichment (bound/unbound, relative to Widom 601)"
9,B9,"1.31 log2 enrichment (bound/unbound, relative to Widom 601)"
10,B10,"0.671 log2 enrichment (bound/unbound, relative to Widom 601)"
11,B11,"0.77 log2 enrichment (bound/unbound, relative to Widom 601)"
12,B12,"0.546 log2 enrichment (bound/unbound, relative to Widom 601)"
13,B13,"1.87 log2 enrichment (bound/unbound, relative to Widom 601)"
14,B14,"2.07 log2 enrichment (bound/unbound, relative to Widom 601)"
15,B15,"1.55 log2 enrichment (bound/unbound, relative to Widom 601)"
